This is a sample that favours compounds with a hit; in the whole collection about 3.2% have one here.
Tau FP inhib: qHTS for Inhibitors of Tau Fibril Formation, Fluorescence Polarization | Potency, µM (titrated, usually from 57.7 µM), for inactives: at the highest dose activity, negative = inhibition, most hits filed as inhibitors | Microtubule-associated protein tau (Homo sapiens), P10636 | 280,000 tested, 0.39% active | K18 P301L tau heparin fibrillization, Alexa594 FP, 6 h | AID 1468, 2008; further: nearly all actives have a fitted effect of over 55% in size
Target sequence (P10636 561-689 P618L limits assumed): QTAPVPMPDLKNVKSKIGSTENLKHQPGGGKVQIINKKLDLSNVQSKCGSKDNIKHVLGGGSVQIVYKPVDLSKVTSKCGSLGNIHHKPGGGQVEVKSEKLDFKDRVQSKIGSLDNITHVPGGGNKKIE
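Recombinant K18 P301L […], labeled with Alexa 594 at 0.24 uM over 15 uM unlabeled; heparin inducer 20 uM final; 37 C, 6 hr; FP endpoint.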
GoLoco inh red: qHTS Assay for Inhibitors of RGS12 GoLoco Motif Activity (Red Fluorophore). Guanine nucleotide-binding protein G(i) subunit alpha-1 (Homo sapiens), P63096. Gai1:RGS12 GoLoco peptide FP, rhodamine, 10 min. Potency, µM (doses to about 61.6 µM), for inactives: top-dose activity, negative = inhibition, actives largely listed as inhibitors. 230,000 tested, 0.44% active; active means well fitted inhibition curve with a large enough effect, not every such curve was filed as active; inactive means no such curve, though single readings can be large or run the other way; further: nearly all actives have a fitted effect of over 30% in size
TR SRC2 fluor cs: Total Fluorescence Counterscreen for Inhibitors of the Interaction of Thyroid Hormone Receptor and Steroid Receptor Coregulator 2; TRb/SRC2 Texas Red total fluorescence interference; Potency, µM (top dose mostly 106 µM), for the others: top-dose fluorescence change, negative = quenching; 280,000 tested, 0.29% active; active means well fitted curve in either direction with a large enough effect; inconclusive means small, poorly fitted or top-dose-only effect
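Human TRβ ligand-binding domain (0.6 uM) and Texas Red SRC2 peptide (20 nM) in Tris buffer with 1 uM T3 and 5% DMSO were incubated with pinned compound for 5 hr at ambient temperature. Total fluorescence was computed as S + 2P (555/632 nm).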
TRb SRC2 PPI: qHTS for Inhibitors of the Interaction of Thyroid Hormone Receptor and Steroid Receptor Coregulator 2; Thyroid hormone receptor beta (Homo sapiens), P10828; TRbeta-SRC2 peptide binding, fluorescence polarization; receptor liganded with 1 µM T3; Potency, µM (series often up to 106 µM), for inactives: top-dose activity change, negative = inhibition, usual class: inhibitors; 280,000 tested, 0.065% active; AID 1469, 2008;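 further: plate controls were bound peptide for no effect and peptide without receptor for full effect; nearly all actives have a fitted effect of over 50% in size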
Target sequence (P10828 whole entry, looked up): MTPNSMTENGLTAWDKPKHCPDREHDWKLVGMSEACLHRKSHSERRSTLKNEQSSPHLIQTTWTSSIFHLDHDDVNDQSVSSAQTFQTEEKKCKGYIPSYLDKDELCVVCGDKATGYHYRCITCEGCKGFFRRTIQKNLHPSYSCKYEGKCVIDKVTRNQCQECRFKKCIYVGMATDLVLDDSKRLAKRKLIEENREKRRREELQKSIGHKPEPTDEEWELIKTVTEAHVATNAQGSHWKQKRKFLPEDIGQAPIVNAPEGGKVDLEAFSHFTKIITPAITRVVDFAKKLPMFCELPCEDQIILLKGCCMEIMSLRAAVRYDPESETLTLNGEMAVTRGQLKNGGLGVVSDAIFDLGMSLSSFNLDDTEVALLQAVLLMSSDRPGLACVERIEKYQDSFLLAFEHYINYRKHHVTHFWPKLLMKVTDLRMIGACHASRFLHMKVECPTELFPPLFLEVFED
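TRb LBD 0.6 uM + Texas Red SRC2 peptide 20 nM, 1 uM T3, Tris buffer w/ 5% DMSO; compound pinned, 5 h RT; FP read ex 555/em 632; normalized to unbound and bound controls.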
Tau fluor counter: Counterscreen qHTS for Inhibitors of Tau Fibril Formation, Fluorescence Polarization | 280,000 tested, 0.93% active | Potency, µM (highest dose often 57.7 µM), for inactives: at the highest dose activity change, negative = decrease | tau K18 P301L Alexa594 fluorescence, heparin fibrillization | AID 1463, 2008; further: nearly all actives have a fitted effect of over 55% in size
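Human tau K18 P301L (15 uM unlabeled, 0.24 uM Alexa 594-labeled) in 100 mM sodium acetate pH 7 with 20 uM heparin, 6 hr at 37 C. ThT 30 uM added, 1 hr ambient; Alexa 594 FP and total fluorescence read at 555/632 nm.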
Tau fibril ThT: qHTS for Inhibitors of Tau Fibril Formation, Thioflavin T Binding; Potency, µM (top dose mostly 57.4 µM), without a hit: at the top dose activity, negative = inhibition, actives largely listed as inhibitors; recombinant tau K18 P301L (four-repeat tau fragment), heparin-induced fibrillization, ThT fluorescence; Microtubule-associated protein tau (Homo sapiens), P10636; AID 1460, 2008; 270,000 tested, 2.1% active; further: nearly all actives have a fitted effect of over 55% in size
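Tau K18 P301L fragment (15 uM unlabeled plus 0.24 uM Alexa 594-labeled) in 100 mM sodium acetate pH 7 with compound, fibrillization induced by 20 uM heparin for 6 hr at 37 C. Thioflavin T (30 uM) added, fluorescence read after 1 hr (ex 450, em 510 nm).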
* = called active by the depositor; ? = inconclusive; . = no result shown; [ ] = dose if it differs, or a comment. Unless noted, the call rests on the fitted dose curve; in most records, active means well fitted curve in the direction sought with a large enough effect; inconclusive means small, poorly fitted or top-dose-only effect, or another doubt; inactive means no such curve, though single readings can be large; an effect the other way counts as inactive or inconclusive. Unless noted, on the % scale 0 is the no-effect control and ±100 the full control effect; potency means the concentration at half of the fitted maximal effect.

SMILES	Tau FP inhib	GoLoco inh red	TR SRC2 fluor cs	TRb SRC2 PPI	Tau fluor counter	Tau fibril ThT
CCN(CC)c1ccc(C=C2C(=O)OC3(CCCCC3)OC2=O)cc1	3%	239%	13%	14%	-3%	-18%
CC(=O)N1c2ccc(S(=O)(=O)Nc3ccc(C)c(Cl)c3)cc2CC1C (stereo unspecified)	-4%	.	16µM*[quencher]	-15%	-23%	-6%
Cc1ccc(N=Nc2c(N)nn3c(N)c(C#N)c(C)nc23)cc1	-10%	11%	3%	6%	?	1.4µM*
CN1/C(=C\C=C2/C(=O)Oc3ccccc3C2=O)C(C)(C)c2ccccc21	13%	-186%	-1%	2%	?	?
COc1ccc(CNc2ncnc3ccc(-c4ccc(N(C)C)cc4)cc23)c(OC)c1	.	-8%	.	.	.	.
Nc1nc(-c2ccc(Cl)cc2)c(N=Nc2ccc(S(=O)(=O)N3CCOCC3)cc2)s1	?	15%	2%	1%	11µM*[quencher]	14µM*
Cc1ccc(C)c(C(=O)COc2ccc(C)nc2[N+](=O)[O-])c1	?	8%	-4%	2%	?	16µM*
CN(C)S(=O)(=O)c1cccc(NC(=S)Nc2cc(Cl)cc(Cl)c2)c1	25µM*	3%	-4%	-5%	?	-11%
N#Cc1ccccc1Sc1ccccc1N	5%	6%	-5%	-4%	-3%	8%
C(=N\Nc1nc2ccccc2[nH]1)/c1c[nH]c2ccccc12	10%	1%	-11%	6%	16µM*[quencher]	13µM*
Cc1cc([N+](=O)[O-])c2c(c1C)C1C=CCC1C(c1ccccn1)N2 (stereo unspecified)	?	18%	-5%	-4%	?	16µM*
O=C(COc1ccccc1)Nc1nnc(S(=O)(=O)Nc2ccccc2)s1	-8%	.	0.05µM*[quencher]	-22%	?	?
COC(=O)c1c(-c2cccs2)csc1NC(=O)COc1ccc(C(C)(C)C)cc1	-20%	.	-12%	-5%	-22%	?
O=C(/C=C/c1cccc(F)c1)c1ccc(N2CCOCC2)cc1	1%	31%	2%	5%	?	13µM*
O=C(Nc1cccc(S(=O)(=O)N2CCOCC2)c1)c1cn(-c2ccccc2)nc1-c1ccccc1	25µM*	7%	0%	1%	?	6%
COc1cccc2c1C(=O)c1c(O)c3c(c(O)c1C2=O)C[C@](O)(C(C)=O)C[C@H]3O[C@@H]1C[C@H](N)[C@H](O)[C@H](C)O1	.	3.2µM*	14µM*[fluorescent]	13µM*	.	.
COc1ccc(-c2ccccc2C2C3C=CCCC3(C)C(=O)N2Cc2ccccc2)cc1 (stereo unspecified)	.	.	1%	-13%	.	.
Cc1cc[n+](-c2[nH]c(=O)sc2/C=N/N=C(\[O-])CCn2c3ccccc3c3ccccc32)cc1	?	9%	-2%	-1%	?	28µM*
Cc1[nH]nc(N)c1-c1ccc(Cl)cc1	0%	12%	-2%	-2%	-4%	-1%
CCCCC/C=C\C/C=C\C/C=C\C/C=C\CCCC(=O)C(F)(F)F	?	-7%	0%	1%	2%	?
CC(C)COC(=O)c1ccc2c(c1O)C(=O)c1ccccc1C2=O	10%	-5%	-3%	-9%	?	13µM*
C[C@@H](Oc1ccc(Oc2cnc3ccc(Cl)cc3n2)cc1)C(=O)O	?	6%	-6%	-5%	-7%	-1%
Cc1ccc(C(C[N+](=O)[O-])n2nc(C)cc2C)cc1 (stereo unspecified)	-2%	-23%	4%	-15%	-4%	-15%
O=c1c2ccccc2nc(N/N=C/c2c(O)ccc3ccccc23)n1O	4%	9%	-13%	-1%	?	11µM*
CC1Oc2ccccc2C=C1/C=C1/SC(N2CCOCC2)=NC1=O (stereo unspecified)	1%	5%	-2%	0%	-7%	?
SMILES	Tau FP inhib	GoLoco inh red	TR SRC2 fluor cs	TRb SRC2 PPI	Tau fluor counter	Tau fibril ThT
O=C(CO/N=C/c1cccc([N+](=O)[O-])c1)NC1CCCCC1	-3%	0%	?	-10%	-10%	-6%
Cc1ccc(N2C(=O)/C(=C\c3ccco3)SC2=S)cc1	-2%	180%	-2%	11%	-18%	-13%
Nn1cnc2c(c1=O)C1(CCCCC1)Cc1ccccc1-2	6%	5%	0%	6%	-12%	-4%
N#Cc1c(Nc2ccc(Cl)cc2)s[nH]c1=O	20µM*	1%	1%	2%	-20%	.
C=CCOC(=O)N[C@@H](CC(C)C)/C(C(=O)OC)=C(\C)NCc1ccccc1	1%	-4%	-2%	2%	3%	7%
O=C(O)c1cc(=O)c2cc(Cl)ccc2[nH]1	.	.	2%	5%	.	.
O=C1/C(=C\c2ccco2)SC(=S)N1Cc1ccccc1	-3%	106%	-23%	8%	?	?
CN1CC[n+]2c(CN3C(=O)c4ccccc4C3=O)csc21	-3%	18µM*	-4%	0%	-1%	-2%
COc1cc(CC(=O)OCC(=O)Nc2cc([N+](=O)[O-])ccc2F)cc(OC)c1OC	13%	-16%	1000µM*[quencher]	-26%[53 µM]	-5%	-1%
O=C(/C(=C/O)N=Nc1ccccc1)c1cccs1	5%	3%	-5%	5%	-14%	28µM*
C[N+](C)(C)CCCCCC(=O)/C=N/O	-1%	2.5µM*	-2%	2%	-3%	0%
COC(=O)C1=C(C(=O)OC)[C@@H]2N(C)c3ccccc3[C@@]23C[C@@H](C(=O)OC)N(S(=O)(=O)c2ccc(C(F)(F)F)cc2)C3=N1	3%[11.6 µM]	3%[14.2 µM]	1%[11.2 µM]	6%[11.2 µM]	-20%[11.6 µM]	-4%[11.5 µM]
O=C(Cc1ccc(Cl)cc1Cl)Nc1cccc(S(=O)(=O)Nc2ccccc2F)c1	28µM*	-8%	-2%	7%	-18%	?
